Test results from publication PMC7819943, “Rice protein-binding microarrays: a tool to detect cis-acting elements near promoter regions in rice”.
In all, about 68,000 sequences were measured (“fluorescence intensity (a.u.)”: median about 9,100, highest 2% from about 16,000 on). Shown is part of a subset that was picked to be rich in the highest values.

molecular target: OsWRKY34 (Oryza sativa, UniProt Q0JBA9 1-250); experiment: protein-binding microarray (RPBM); PBS, 2% BSA, 51.3 ng/ul salmon testes DNA, 50 uM zinc acetate, 200 nM TF, 25 C, 1 h; high values mean tight binding; conditions: protein: recombinant; tags: N-terminal polyhistidine and DsRed monomer fusion (pET32a); label: CyDye5-dUTP incorporated in the synthesized complementary strand; 3' TTTTT single-stranded linker to array surface; dsDNA, one strand shown
Sequence (Q0JBA9 entry or part of it): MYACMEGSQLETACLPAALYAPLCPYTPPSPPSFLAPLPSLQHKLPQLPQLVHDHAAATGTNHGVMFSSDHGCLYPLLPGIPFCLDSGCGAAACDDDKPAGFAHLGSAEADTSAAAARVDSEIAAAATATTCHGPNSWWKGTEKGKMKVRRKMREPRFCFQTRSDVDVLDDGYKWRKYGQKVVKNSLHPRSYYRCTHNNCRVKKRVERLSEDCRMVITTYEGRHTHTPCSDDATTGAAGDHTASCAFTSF
How it was run: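 In PBS with 2% BSA, salmon testes DNA and 50 µM zinc acetate, 200 nM protein was incubated on a custom Agilent array at 25 °C for 1 h and then washed off. The array had been made double-stranded by primer extension with Cy5-dUTP and blocked with 2% BSA. The proteins were transcription factors fused N-terminally to polyhistidine and DsRed, expressed in E. coli BL21-CodonPlus and purified on Ni–NTA. The binding signal is per-feature fluorescence intensity (arbitrary units) from an Axon 4000B scanner.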

Sequence | binding signal
CCATTGTGTCATTCAGTTATTGTTACTTTCAGTTGTTCTACGGAGTCACCTAGTGCAG | 12200 fluorescence intensity (a.u.)
CTACAGCCTCACACCGTCTCTCCTGCACCAGTTCCACGGACGGAGTCACCTAGTGCAG | 9510 fluorescence intensity (a.u.)
GGCTGTTGGGTTTGTGGGCTTGTGCTAGGCGTCCCAGCTACGGAGTCACCTAGTGCAG | 17800 fluorescence intensity (a.u.)
TGAAGAGGTGAGTGTTTTAGGGTTTTGGTTGGGGTTTTGACGGAGTCACCTAGTGCAG | 14600 fluorescence intensity (a.u.)
AGGTCAACAACCAGTGTCAAGATCTGACCATGCAATTAGCCGGAGTCACCTAGTGCAG | 17600 fluorescence intensity (a.u.)
CCTCCTCTCCCTTTTCTGCTGTTTCTCTCTCTCACACACTCGGAGTCACCTAGTGCAG | 8470 fluorescence intensity (a.u.)
GGAGGTCAGGATTGTTGTGGTGGGGAATTGGAGGGAAATGCGGAGTCACCTAGTGCAG | 19600 fluorescence intensity (a.u.)
AGATGACTCCGTTGACTTTTAAACACATGTTTGATAATTCCGGAGTCACCTAGTGCAG | 16200 fluorescence intensity (a.u.)
TGGATACTTGGCGTTGGTGGGCTGGTTCTTATTGGATACGCGGAGTCACCTAGTGCAG | 8120 fluorescence intensity (a.u.)
GGCCGGGGAGGGAGGGGCGCCGTCGTCCTGCTGCATCCTGCGGAGTCACCTAGTGCAG | 20700 fluorescence intensity (a.u.)
CTTTCTTCTGTGTGGTGGGTTTTAGCCGGTTTCTCGCAATCGGAGTCACCTAGTGCAG | 18400 fluorescence intensity (a.u.)
AGTCGCAGTGGTTTTGGTTGGTTGGTTGATTACATTTTGACGGAGTCACCTAGTGCAG | 20000 fluorescence intensity (a.u.)
AAAGGTGAGTAGTGGTTTCTGGGTTGCGTCTCCCTTTTTCCGGAGTCACCTAGTGCAG | 12600 fluorescence intensity (a.u.)
TGGGCTTGGTGGAGGTGGCGGGTTTGGAGGCGGAGGTGGCCGGAGTCACCTAGTGCAG | 14400 fluorescence intensity (a.u.)
GGAGGGTGGGGTAGGAGAGGATGCGGCGGGCGCCATGGCTCGGAGTCACCTAGTGCAG | 8590 fluorescence intensity (a.u.)
AGGCCTCCACGGCTCCACCTCCTTCCGCTTTCGCCTATCCCGGAGTCACCTAGTGCAG | 10000 fluorescence intensity (a.u.)
GTAGATGTCGGGTGGGATGGTTTCAGGAAAAGAAACATGACGGAGTCACCTAGTGCAG | 12800 fluorescence intensity (a.u.)
CGGGAGAGGGAGGTGATGATGGGGCGGCGGAGGATTGGAGCGGAGTCACCTAGTGCAG | 8130 fluorescence intensity (a.u.)
GATAGGGTTAGCAGGGTGGGAAAATATATTTATTATAGTTCGGAGTCACCTAGTGCAG | 18700 fluorescence intensity (a.u.)
TTCATGGAGTCTACTACTCTACTCCCTCTATTTTCAAATACGGAGTCACCTAGTGCAG | 9010 fluorescence intensity (a.u.)
CAAATGGAGGCCCCTTTTAGATACGCTTCCTGTTACTTTCCGGAGTCACCTAGTGCAG | 8710 fluorescence intensity (a.u.)
ATACCCGATCTCATTATTATGAACCAGTTATGTAATAACACGGAGTCACCTAGTGCAG | 8020 fluorescence intensity (a.u.)
GGTGATCTTTGTATTCTTTTTCTGCAGCGAACATATAGCTCGGAGTCACCTAGTGCAG | 16300 fluorescence intensity (a.u.)
CTCTCTGTGTCTCCGCCGCCGCCGCCTCCGCCGCTCGCCGCGGAGTCACCTAGTGCAG | 8060 fluorescence intensity (a.u.)
AGTCCGACTTTTCCTTTTTTTTTTCCGTGTTTTCCGTTTCCGGAGTCACCTAGTGCAG | 14800 fluorescence intensity (a.u.)
ATTTTCCTTGATTTTTTTTGTGTGTTTGGGAATTGGGATACGGAGTCACCTAGTGCAG | 12600 fluorescence intensity (a.u.)
AATTTGGTGGGGTCGGGGTGGGTGCTTTAACTGGGGAGATCGGAGTCACCTAGTGCAG | 24500 fluorescence intensity (a.u.)

Sequence | binding signal
TCCTTCCATCTCTCTGCTCACTTCACTTCACCTTCCAATGCGGAGTCACCTAGTGCAG | 9020 fluorescence intensity (a.u.)
AGGAGGAGGAGGAGGAGGAGGAGGAGGCGGTGGGAGGGATCGGAGTCACCTAGTGCAG | 14800 fluorescence intensity (a.u.)
ACACACTACTACTACTCTTCTCCCTCTCCATCTCTTCCCTCGGAGTCACCTAGTGCAG | 8320 fluorescence intensity (a.u.)
TTCAAATCTCATCCGAATTTTTTGTTTTTTATTTTTTTTTCGGAGTCACCTAGTGCAG | 8280 fluorescence intensity (a.u.)
GTGTTGTGGTTTACTGAATTGATGTTTGGCTTAAGTGATGCGGAGTCACCTAGTGCAG | 11800 fluorescence intensity (a.u.)
TACCGCCTGAAATCCAACATTATTATGCACTGTAATTTACCGGAGTCACCTAGTGCAG | 8170 fluorescence intensity (a.u.)
TACATACTCCTACTCCGTAGTTTGCTGCTTTGTTGGATTCCGGAGTCACCTAGTGCAG | 12900 fluorescence intensity (a.u.)
GGAGGGGACGACGATGGTGGGGTGGGTGGTGTCCGGGGTGCGGAGTCACCTAGTGCAG | 19100 fluorescence intensity (a.u.)
AATACTCCCTCCGTTTCGAAATATTTGACGCCGTTGACTTCGGAGTCACCTAGTGCAG | 12400 fluorescence intensity (a.u.)
GTGGTCCGGTGGTGGGGTGATGGGGCGTGGCGGTTCTGTCCGGAGTCACCTAGTGCAG | 15400 fluorescence intensity (a.u.)
CCACGCTATCCCATGCGATTCGAGAAGGTTCCACACACACCGGAGTCACCTAGTGCAG | 8430 fluorescence intensity (a.u.)
CACATGCTTATACCGTTCGTGCTGGAGTTCCTGATCGATGCGGAGTCACCTAGTGCAG | 8070 fluorescence intensity (a.u.)
CCTCCGTTTCTATATATTTAATATTGTTGACTTTTTAGCACGGAGTCACCTAGTGCAG | 12000 fluorescence intensity (a.u.)
ATTTTTTTTTGGCATAGTTTGTGTTCACTGCAAAAATCACCGGAGTCACCTAGTGCAG | 9080 fluorescence intensity (a.u.)
ACACTCTATTAAGAGGATCCGTTTCATTTTTTGTTCCATCCGGAGTCACCTAGTGCAG | 8760 fluorescence intensity (a.u.)
GCGCTCGCCGCTGCCGCAAGCTCGCCTCCGACCCCGGCCACGGAGTCACCTAGTGCAG | 9530 fluorescence intensity (a.u.)
GATGGATGGGGTGGGGACTGGGGATGGATGGAGGCGGCGGCGGAGTCACCTAGTGCAG | 21300 fluorescence intensity (a.u.)
GGTTGGGGCGTGGGCGGCTGGGCGCGTGGGTTGCCCGCGACGGAGTCACCTAGTGCAG | 15600 fluorescence intensity (a.u.)
CTCTAACAGTCTGCTATTATATCTGCTCTCATGCGTCATCCGGAGTCACCTAGTGCAG | 11100 fluorescence intensity (a.u.)
ATCTGTAGTCCGTTGCTCTTCTCTCTCATATTTTATCTCGCGGAGTCACCTAGTGCAG | 11700 fluorescence intensity (a.u.)
CTCTATATAAGCCCCACAATGCCCACCACCAGCTTGTCACCGGAGTCACCTAGTGCAG | 8230 fluorescence intensity (a.u.)
CAGGATTGCTTGGAGATTCGTGCGGGGACGCGCGGGGTGACGGAGTCACCTAGTGCAG | 9720 fluorescence intensity (a.u.)
GGGCTGGTTTGGCTTGGCTGTTACAAAGACAAAGAATGACCGGAGTCACCTAGTGCAG | 16800 fluorescence intensity (a.u.)
GTATTCCTACTTGAACTCTTCTTTTACTTTATTTTTCTAACGGAGTCACCTAGTGCAG | 10600 fluorescence intensity (a.u.)
GTCGCCGCCTCCTCCTCTCCATCTCCGCTGCTATTATTGCCGGAGTCACCTAGTGCAG | 12900 fluorescence intensity (a.u.)
AGTTAATCCTTGTTAAACTTTGGTTTCAAAACAATTTCCCCGGAGTCACCTAGTGCAG | 65500 fluorescence intensity (a.u.)
GGCGGCGGCGGCGGCGGAGGTTGGGAAGGAGAGGGAGGGGCGGAGTCACCTAGTGCAG | 11800 fluorescence intensity (a.u.)
